Laboratory results as given in PubChem BioAssay (EPA / NIEHS).
Results filed as inconclusive are left out. Active and inactive are the calls of the source. How the source made its calls: active means hit-call score of the fitted dose curve at least 0.9, where 1 is the maximum; inconclusive means response in the unintended direction; inactive means score below 0.9.

What follows are compounds tested against Agonist Androgen Response Element (ARE), AR (gene 367) (UniProt P10275) (assay: OT_AR_ARELUC_AG_1440: Odyssey Thera (OT) 24-hour CHO-K1 Luciferase Assay for Agonist Androgen Response Element (ARE) (AID 2283379)).
In short: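 Luminescence increase above DMSO, read after a 24 h compound treatment of CHO-K1 cells expressing an androgen response element luciferase reporter, gives the single primary endpoint; concentration-response fitting used the positive direction.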

Agonist Androgen Response Element (ARE), AR (gene 367), sequence (P10275 whole entry, looked up): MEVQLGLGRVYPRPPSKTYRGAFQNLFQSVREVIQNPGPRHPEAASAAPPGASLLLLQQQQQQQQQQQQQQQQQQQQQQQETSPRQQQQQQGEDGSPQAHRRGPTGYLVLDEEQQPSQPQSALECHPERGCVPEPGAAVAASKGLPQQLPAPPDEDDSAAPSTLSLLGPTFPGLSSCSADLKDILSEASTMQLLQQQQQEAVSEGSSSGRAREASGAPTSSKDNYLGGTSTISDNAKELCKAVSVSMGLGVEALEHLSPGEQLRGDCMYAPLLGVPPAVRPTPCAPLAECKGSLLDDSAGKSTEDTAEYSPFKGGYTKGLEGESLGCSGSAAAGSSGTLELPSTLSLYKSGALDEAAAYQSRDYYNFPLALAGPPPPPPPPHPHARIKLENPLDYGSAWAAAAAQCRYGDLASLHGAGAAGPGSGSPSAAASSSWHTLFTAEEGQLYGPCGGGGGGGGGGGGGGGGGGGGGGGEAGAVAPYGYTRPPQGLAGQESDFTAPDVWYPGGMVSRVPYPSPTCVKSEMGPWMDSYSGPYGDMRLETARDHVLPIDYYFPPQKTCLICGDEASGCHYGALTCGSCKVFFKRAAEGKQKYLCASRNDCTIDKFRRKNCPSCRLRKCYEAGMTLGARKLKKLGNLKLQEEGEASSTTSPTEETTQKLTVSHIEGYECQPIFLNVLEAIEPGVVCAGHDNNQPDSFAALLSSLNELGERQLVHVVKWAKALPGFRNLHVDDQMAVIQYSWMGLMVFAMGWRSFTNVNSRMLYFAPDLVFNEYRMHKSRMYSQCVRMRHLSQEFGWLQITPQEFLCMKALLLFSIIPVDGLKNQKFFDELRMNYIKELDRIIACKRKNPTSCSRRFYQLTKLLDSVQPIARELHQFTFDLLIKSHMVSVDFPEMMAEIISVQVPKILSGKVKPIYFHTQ

Structure (SMILES) | outcome | AC50
CCCc1ccc(OC)cc1 | inactive | 
CC(C)(C)c1ccc(-c2ccc(C(C)(C)C)cc2)cc1 | inactive | 
CC(C)=CCC[C@H](C)CCO |  | 0.239 µM (active)

These compounds were tested against Estrogen receptor beta (Homo sapiens) (UniProt Q92731) (assay: OT_ER_ERbERb_1440: Odyssey Thera (OT) 24-hour HEK293T Protein-Complementation Assay for Estrogen Receptor-beta/-beta Homodimer (AID 2283380);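 further: fluorescence gain from ER beta LBD homodimer complementation read by laser scanning cytometry; scored as signal increase over DMSO baseline for both agonists and antagonists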).
In short: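 HEK293T cells stably expressing human ER-beta LBD (aa 310-547) PCA homodimer pair, dosed 24 h; formaldehyde-fixed, Draq5-stained. Readout: increase in nuclear (agonist) or nuclear plus cytoplasmic (antagonist) fluorescence intensity versus DMSO, gain-of-signal fitting.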

Estrogen receptor beta (Homo sapiens), sequence (Q92731 whole entry, looked up, the tested form may be a part): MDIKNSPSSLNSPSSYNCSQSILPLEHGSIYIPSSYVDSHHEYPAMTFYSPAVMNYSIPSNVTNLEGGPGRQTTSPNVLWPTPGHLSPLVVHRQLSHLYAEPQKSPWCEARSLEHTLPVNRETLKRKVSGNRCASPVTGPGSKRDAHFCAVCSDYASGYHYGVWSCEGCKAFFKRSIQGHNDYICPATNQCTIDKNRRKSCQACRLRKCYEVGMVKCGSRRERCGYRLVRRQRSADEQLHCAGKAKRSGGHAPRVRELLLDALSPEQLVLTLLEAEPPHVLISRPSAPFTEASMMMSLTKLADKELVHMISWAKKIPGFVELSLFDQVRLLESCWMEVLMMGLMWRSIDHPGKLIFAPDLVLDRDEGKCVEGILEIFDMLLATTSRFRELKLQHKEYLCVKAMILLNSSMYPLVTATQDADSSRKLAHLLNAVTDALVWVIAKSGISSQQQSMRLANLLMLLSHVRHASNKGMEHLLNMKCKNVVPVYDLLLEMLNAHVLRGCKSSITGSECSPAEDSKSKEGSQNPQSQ

Structure (SMILES) | outcome | AC50
O=C(c1ccccc1)C1CCC1 | inactive | 
CCO[Si](C)(OCC)OCC | inactive | 
CCCCCCCOC(=O)CCC | inactive | 
c1c[nH]cn1 | inactive | 
C=C1C2CCC(C2)C1(C)C (stereo unspecified) | inactive | 
CC(C)c1ccc2cc(C(C)C)ccc2c1 | inactive | 
CC(C)(C)c1ccc(OC(=O)c2ccccc2O)cc1 |  | 32 µM (active)
CCOC(=O)Cc1cccc2ccccc12 | inactive | 
Cc1ccc(C(C)c2ccc(C)c(C)c2)cc1C | inactive | 
Cc1cc(C)c(C(=O)O)c(C)c1 | inactive | 
CO[Si](OC)(OC)c1ccccc1 | inactive | 
Cn1c([N+](=O)[O-])cnc1COC(N)=O | inactive | 
CCCc1ccc(OC)cc1 | inactive | 
CC(C)(C)c1ccc(N)cc1 | inactive | 
CC(C)(C)c1ccc(-c2ccc(C(C)(C)C)cc2)cc1 | inactive | 
CNC(=S)NN | inactive | 
OC1CCCC1 | inactive | 
COC(=O)c1c(C)cc(O)c(C)c1O |  | 56.4 µM (active)
O=C1C(N(CO)C(=O)NCO)N(CO)C(=O)N1CO (stereo unspecified) | inactive | 
O=C(C=Cc1ccccc1)OCc1ccccc1 | inactive | 
CCOC(=O)CC | inactive | 
CC=C1CC2C=CC1C2 (stereo unspecified) | inactive | 
NC(=O)c1ccccc1O | inactive | 
CC1=CC[C@H]2C[C@@H]1C2(C)C | inactive | 
O=C1CCCC1 | inactive | 
CC(C)=CCC[C@H](C)CCO | inactive | 
NC(=O)N=NC(N)=O | inactive | 
C=CC(=O)NC(C)(C)CS(=O)(=O)O | inactive | 
